D2 PAM-1 – positively modulates the human D2 dopamine receptor allosterically. P14416. HEK293 T-REx D2, calcium flux, EC20 dopamine potentiation. potentiation, % at 10 µM. 340,000 tested, 0.34% active. AID 485347;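 active = potentiation over 3 SD above the plate norm, cut at about 30% in these data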
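Potentiation of an EC20 dopamine calcium response is measured in a force-coupled, tetracycline-inducible Hek293 Trex D2 line. Compound-only kinetic reads over 180 s flag agonists before dopamine addition.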
D2 PAM-2 – human D2 receptor positive allosteric modulation; P14416; DiscoveRx D2 beta-arrestin cells, luminescence, 90 min; 100% = 57 uM dopamine signal; potentiation, % (test concentration not listed); 360,000 tested, 0.23% active; AID 624464; in the data active = potentiation above about 50%; inconclusive = mostly about 30% to 49%
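D2 cells co-treated with compound plus 50 nM dopamine (EC20) for 90 min at 37 deg C to detect potentiation. Beta-arrestin recruitment was read as enzyme-fragment luminescence after 1 h at ambient temperature. Full response was set by 57 uM dopamine.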
D2 ag-1 – agonists of human D2 dopamine receptor (beta-arrestin) | P14416 | DiscoveRx PathHunter D2 beta-arrestin, luminescence, 90 min; 100% = 57 uM dopamine signal | activation, % (concentration not given with the values) | 360,000 tested, 0.084% active; in the data active = activation above about 40%; inconclusive = between about 15% and that limit
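DiscoveRx PathHunter D2 beta-arrestin cells (2,100/well) attached overnight, then compound-stimulated 90 min at 37 C in HBSS/10 mM HEPES/0.1% Tween-20 buffer; beta-galactosidase complementation read by luminescence after 1 h at ambient temperature. Dopamine 57 uM final (EC100) as control.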
D2 antagonist – D2 dopamine receptor (human) antagonism; P14416; HEK293 TREx D2 cells, calcium flux, dopamine EC80; inhibition, % at 10 µM; 340,000 tested, 2% active; in the data active = inhibition above about 30%; inactive = below that, where a call was filed
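Overnight-induced (tetracycline, 30 C) HEK293 T-REx cells carrying force-coupled D2 receive a no-wash calcium dye, then compound, then EC80 dopamine at 180 s; signals are read kinetically throughout.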
D2 ag-2 – agonists of human D2 dopamine receptor | activation, % at 2 µM | 340,000 tested, 0.53% active | HEK293 T-REx D2 cells, calcium flux agonist mode | AID 485358 | P14416;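 active = activation over 3 SD above normal in the single-dose calcium agonist read, cut at about 30% in these data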
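Tetracycline-induced HEK293 T-REx cells with force-coupled D2 receptor, plated overnight at 30 C, loaded with no-wash calcium dye. After a 10 s baseline, compound was pin-added and calcium flux read kinetically for 180 s; calcium rises flagged agonists.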
D3 arrestin ag – activates human D3 dopamine receptor beta-arrestin recruitment; shares compounds with D2 ag-2; DiscoveRx D3 beta-arrestin cells, luminescence, 90 min; Potency, µM (titrated, usually from 76.9 µM), usual class: activators; 2,300 tested, 4% active; AID 720506; note: nearly all actives have a fitted effect of over 70% in size
Target sequence (P35462 whole entry, looked up): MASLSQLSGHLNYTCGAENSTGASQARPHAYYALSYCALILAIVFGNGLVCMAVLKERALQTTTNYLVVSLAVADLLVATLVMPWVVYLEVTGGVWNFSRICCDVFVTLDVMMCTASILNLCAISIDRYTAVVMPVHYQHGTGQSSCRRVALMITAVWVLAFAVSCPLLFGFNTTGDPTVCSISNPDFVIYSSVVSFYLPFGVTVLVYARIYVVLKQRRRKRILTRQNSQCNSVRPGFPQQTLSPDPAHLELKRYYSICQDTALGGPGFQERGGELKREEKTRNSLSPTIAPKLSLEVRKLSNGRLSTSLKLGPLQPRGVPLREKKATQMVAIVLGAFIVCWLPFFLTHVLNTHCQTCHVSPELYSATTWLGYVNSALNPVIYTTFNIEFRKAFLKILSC
D2 ag-3 – counter-screen for D3 agonists: human D2 dopamine receptor agonism | shares compounds with D2 ag-2 | DiscoveRx PathHunter D2 beta-arrestin, luminescence, 90 min; response scale: percent relative to full dopamine signal | Potency, µM (top dose mostly 76.9 µM), actives largely listed as activators | 2,300 tested, 5.9% active | AID 720507; note: nearly all actives have a fitted effect of over 70% in size
Numbers stand for hits; – = inactive; ? = inconclusive; · = no result shown; ! = a repeat was not active. A selection: hits, their analogues and other compounds. The true share with any hit is near 2.4%. Unless noted, calls come from the whole dose curve; as a rule, active = well fitted activation curve with a large enough effect; inconclusive = small, poorly fitted or top-dose-only effect; inactive = flat fitted curve, though single readings scatter.

SMILES | D2 PAM-1 | D2 PAM-2 | D2 ag-1 | D2 antagonist | D2 ag-2 | D3 arrestin ag | D2 ag-3
COc1cc(-c2nnc(NC(=O)CCS(=O)(=O)c3ccccc3)o2)cc(OC)c1OC | – | – | – | 41 | – | – | –
O=C(Nc1ccccc1SC(=O)c1ccccc1)c1ccccc1 | · | – | – | · | · | · | ·
COc1ccccc1/C=C/CN1CCN(c2ccccc2)CC1 | – | – | – | 77 | 77 | – | ?
O=C(CSc1ncnc2scc(-c3ccccc3)c12)N1CCN(Cc2ccc3c(c2)OCO3)CC1 | – | – | ? | 70 | 74 | – | ?
COc1ccc(N2CCN(C(c3cccs3)C(C)NC(=O)C(=O)N3CCOCC3)CC2)cc1 (configuration not stated) | – | – | – | – | – | · | ·
COc1ccc(CCC(=O)NCc2nc3cccnc3n2Cc2ccc(C)cc2)cc1 | – | · | · | · | – | · | ·
c1ccc(COc2ccc(CN3CCN(c4ccccn4)CC3)cc2)cc1 | – | – | 46.5 | 75.5 | 77.1 | ? | 11.2µM
O=C(CSc1cc(Cl)ccc1Cl)NC1CC1 | – | – | – | – | – | · | ·
CCOc1ccc(N(CC(=O)NCc2ccc(OC)cc2)S(=O)(=O)c2c(C)[nH]c(=O)[nH]c2=O)cc1 | – | – | – | · | – | · | ·
Cc1c(Cl)cccc1NC(=O)CSC(C)c1nc2ccccc2c(=O)[nH]1 (configuration not stated) | – | – | – | – | – | – | –
COc1ccc(C(=O)N2CCN(CCCc3ccccc3)CC2)cc1OC | – | – | – | – | 40 | ? | –
OC(COc1ccc(CNCc2cccnc2)cc1)CN1CCc2ccccc2C1 (configuration not stated) | – | – | – | 49 | 54 | – | –
COc1ccc(-c2c(C#Cc3ccsc3)c3cc(-c4ccc(OC)c(F)c4)ccc3n2C)cc1 | – | – | – | – | – | – | –
CCCCOc1ccc(-c2nnn(CC(=O)c3c[nH]c4ccccc34)n2)cc1 | – | – | – | – | 56 | – | –
O=C(CCc1ccccc1)Nc1ccnn1C1CCN(C/C=C/c2ccccc2)CC1 | – | – | – | – | – | · | ·
COc1ccc(NC(=O)Cn2c(=O)nc(-c3ccccc3)c3ccccc32)cc1OC | – | · | · | · | – | · | ·
CC1(c2ccc(OC(F)F)cc2)NC(=O)N(CC(=O)Nc2ccc(F)cc2)C1=O (configuration not stated) | – | – | – | – | – | · | ·
CCC(C)NC(=O)CSc1nc2n[nH]c(C)c2c(=N)n1-c1cc(Cl)ccc1C (configuration not stated) | – | · | · | · | – | · | ·
O=C(O)c1cc(N/N=C/c2ccc(N3CCOCC3)s2)ccc1Cl | – | – | – | – | – | · | ·
COc1cc(O)c(C(CCN2CCOCC2)c2ccc(N(C)C)cc2)c(OC)c1 (configuration not stated) | – | – | – | – | – | · | ·
O=C(COc1ccccc1)Nc1nnc(S(=O)(=O)N2CCCCCC2)s1 | – | – | – | – | 50! | – | –
Cc1nn(-c2ccccc2)c(Cl)c1C(=O)NNC(=O)c1ccncc1 | – | – | – | – | – | – | –
COc1cc(-c2noc(C)c2C#CC2(O)CCCCC2)cc(OC)c1OC | – | – | – | – | 71.7 | – | –
Cc1ccc(C)c(N2CCN(C(=O)C3CCCN(S(=O)(=O)c4ccc5c(c4)oc(=O)n5C)C3)CC2)c1 (configuration not stated) | – | · | · | · | – | · | ·
O=C(CCN1CCN(c2ccccc2)CC1)Nc1ccc(OCc2ccccc2)cc1 | – | – | – | 65 | 53 | ? | ?
SMILES | D2 PAM-1 | D2 PAM-2 | D2 ag-1 | D2 antagonist | D2 ag-2 | D3 arrestin ag | D2 ag-3
O=C(NCCN1CCN(c2ccccc2)CC1)C1CCCN(S(=O)(=O)c2cnc[nH]2)C1 (configuration not stated) | – | 73.9 | ? | 75.7 | 74.4 | ? | ?
CCOc1ccc(CNC(=O)C2CCCN(c3nc4c(C)cc(C)cc4s3)C2)cc1 (configuration not stated) | – | · | · | · | – | · | ·
Cc1nc2sc(C(=O)N(C)c3ccccc3)c(NC(=O)c3ccccc3Cl)c2c(C)c1C | – | · | · | · | · | · | ·
Cc1cc(C)cc(OCC(O)CN2CCN(C(=O)c3ccco3)CC2)c1 (configuration not stated) | – | – | – | 34.6 | 61.4 | – | –
O=C(CNC(=O)c1ccc2c(c1)OCCO2)N/N=C/c1ccco1 | – | – | – | – | – | · | ·
CCCOc1ccccc1C(=O)Nc1ccc(-c2nc3ccc(C)cc3s2)cc1 | · | · | · | · | – | · | ·
OC(COc1ccc2c(c1)OCO2)CN1CCN(c2ccc(F)cc2)CC1 (configuration not stated) | – | – | – | 76 | – | – | –
Nc1c(C(=O)CSc2n[nH]c(-c3ccccc3)n2)c(=O)[nH]c(=O)n1C1CC1 | – | – | ? | – | 66 | – | –
COc1ccc(Oc2ncnc3sccc23)cc1 | – | – | – | – | – | · | ·
Cc1ccccc1C(=O)O/N=C(\c1ccccc1)c1ccccn1 | – | – | ? | 72 | 77 | ? | ?
O=C(Nc1c2c(nn1-c1ccc(Cl)cc1)CS(=O)(=O)C2)c1ccc(Br)cc1 | – | · | · | · | – | · | ·
OC(COC(c1ccc(Cl)cc1)c1ccc(Cl)cc1)CN1CCN(c2ccccn2)CC1 (configuration not stated) | – | – | – | – | 42 | – | –
Cc1ccc(S(=O)(=O)N2CCN(C(=O)COC(=O)/C=C/c3ccccc3)CC2)c(C)c1 | – | – | – | – | – | – | –
O=C1C(=O)N(CCCn2ccnc2)C(c2cccnc2)/C1=C(/O)c1ccc(F)cc1 (configuration not stated) | – | – | – | – | 40.1 | – | –
Fc1cccc(CN2CCN(c3ncccn3)CC2)c1 | – | 55.3 | 79.5 | 82.8 | 76.7 | ? | 1.41µM
COC(=O)C1CCN(Cc2ccc(C)cc2)CC1 | – | – | ? | 69 | 75 | – | ?
COCCNC(=O)c1c(NC(=O)Cc2coc3cc(C)ccc23)sc2c1CCCC2 | – | · | · | · | – | · | ·
O=C(C1CCC(C(=O)N2CCc3ccccc32)CC1)N1CCc2ccccc21 (configuration not stated) | – | – | – | – | – | · | ·
CCOC(=O)N1CCc2c(sc(N)c2C#N)C1 | – | 54 | ? | 58 | 74 | ? | ?
COc1cccc(N2CCN(C(=O)c3cnn(-c4ccccc4Cl)c3C3CCN(C(=O)OC(C)(C)C)CC3)CC2)c1 | – | · | · | · | – | · | ·
CN(CCOc1ccccc1)Cc1ccccc1 | · | – | – | · | · | · | ·
CCCn1c2ccccc2c2cnn(CC(=O)NCCCN(Cc3ccccc3)C(C)C)c(=O)c21 | – | · | · | · | – | · | ·
OCCC1CN(C2CCN(c3ccccc3F)CC2)CCN1Cc1ccccc1 (configuration not stated) | – | – | – | – | – | – | –
CCC(=O)N1CCc2cc(S(=O)(=O)CCC(=O)Nc3cccc(C)n3)ccc21 | – | – | – | – | 34.5 | – | –
CN(Cc1ccccc1)C(=O)c1nc2ccccn2c1CNCCOc1cccnc1 | – | – | – | – | 41 | – | –
c1ccc(Cc2noc(CN3CCN(CCOc4ccccc4)CC3)n2)cc1 | – | – | – | 55.5 | 62.9 | ? | –

Assay outcomes deposited in PubChem BioAssay by National Center for Advancing Translational Sciences (NCATS).
